A selection: hits, their analogues and other compounds. The true share with any hit is near 6.5%.
HCMV inh: qHTS Assay for inhibitors of the human cytomegalovirus (HCMV) | HFF cells, HCMV-luciferase reporter, 72 h; stronger effect = lower value | activity change, negative = inhibition, % at 57.5 µM | 410,000 tested, 4.5% active | AID 1259415, 2018; in the data active = activity change below about -60%; inconclusive = no clear call, values can overlap the other calls; inactive = above about -39%
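Inhibition of viral replication was scored as loss of reporter luminescence in HFFs infected with HCMV-luciferase (MOI 1 PFU/cell) for 72 h; compounds tested at 2 doses, normalized to buffer and Salinomycin controls.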
LASV entry inh: qHTS for Inhibitors of binding or entry into cells for Lassa Virus. Lassa virus pseudotype entry inhibition, cell reporter. Potency, µM (top dose mostly 37.9 µM), without a hit: at the top dose activity change, negative = inhibition, usual class: inhibitors. 300,000 tested, 1.2% active; calls by dose curve; tested in HEK293 cells; note: potency is the fitted concentration of half-maximal effect; nearly all actives have a fitted effect of over 50% in size
Marburg entry inh: qHTS for inhibitors of binding or entry into cells for Marburg Virus. Potency, µM (top dose mostly 37.8 µM), without a hit: at the highest dose activity change, negative = inhibition, hits mostly inhibitors. 300,000 tested, 1.8% active. AID 540276, 2011. Marburg virus pseudotyped entry inhibition, cell reporter; calls by dose curve; tested in HEK293 cells; note: potency is the fitted concentration of half-maximal effect
Vaccinia mCherry: qHTS for Stage-Specific Inhibitors of Vaccinia Orthopoxvirus: mCherry Reporter Primary qHTS; Vaccinia virus mCherry reporter infection, fluorescence; Potency, µM (top dose mostly 36.5 µM), for the others: at the top dose activity change, negative = inhibition, actives largely listed as inhibitors; 310,000 tested, 0.63% active; calls by dose curve; tested in A549 cells; note: potency is the fitted concentration of half-maximal effect; nearly all actives have a fitted effect of over 35% in size
Vaccinia Venus: qHTS for Stage-Specific Inhibitors of Vaccinia Orthopoxvirus: Venus Reporter Primary qHTS; Vaccinia virus Venus reporter expression, fluorescence; Potency, µM (doses to about 36.5 µM), for the others: at the top dose activity change, negative = inhibition, actives largely listed as inhibitors; 330,000 tested, 0.46% active; AID 720580, 2013; calls by dose curve; tested in A549 cells; note: potency is the fitted concentration of half-maximal effect; nearly all actives have a fitted effect of over 30% in size
FMDV inh: High Throughput Screening for Foot and Mouth Disease Virus Antivirals | AID 1159524, 2015 | Potency, µM (titrated, usually from 57.9 µM), for inactives: at the highest dose activity change, negative = inhibition, usual class: inhibitors | FMDV antiviral cell-based qHTS | 410,000 tested, 1.2% active; calls by dose curve; tested in HEK293T cells; note: read-out not given here; potency is the fitted concentration of half-maximal effect; nearly all actives have a fitted effect of over 45% in size
The depositor's hits bear a star; i = inactive; u = inconclusive; x = no result shown; + = active, no number; [ ] = another dose, or the depositor's remark. % is set by controls: 0 for no effect and ±100 for the full control effect.

SMILES	HCMV inh	LASV entry inh	Marburg entry inh	Vaccinia mCherry	Vaccinia Venus	FMDV inh
CC(C)OC(=O)c1cc(NC(=O)c2nn(C)cc2Br)cc(C(=O)OC(C)C)c1	12	5.2µM*	u	-13%	-3%	0%
c1ccc(Cc2nnc(Sc3ccccc3)c3ccccc23)cc1	-88*	-16%	-28%	-15%	-23%	u
O=C1c2ccccc2NC(c2cn[nH]c2-c2ccc(Cl)cc2)N1O (stereo unspecified)	-39	u	u	u	-18%	14µM*
COc1ccc(/C=C2\CCCC3C2=NN(C(=O)c2scnc2C)C3c2ccc(OC)c(OC)c2)cc1OC (stereo unspecified)	-8	5.2µM*	u	x	x	-3%
C[C@@H]1CN([C@H](C)CO)S(=O)(=O)c2ccc(Br)cc2O[C@@H]1CN(C)Cc1ccc(-c2ccccc2)cc1	-10	x	x	-26%	-18%	-23%
COc1ccc(C(=O)/C=C2/C(=O)Nc3ccccc32)c(OC)c1	-100*	u	u	u	u	u
O=C(CN1CCN(Cc2ccc3c(c2)OCO3)CC1)Nc1cc(S(=O)(=O)N2CCCC2)ccc1Cl	u	-6%	u	-14%	-14%	u
Cc1cccc(C)c1NC(=O)COC(=O)CCc1ccc(S(=O)(=O)N2CCCCC2)cc1	1	-8%	10%	i	3%	5%
CCOc1ccc(-c2nnc3sc(COc4ccc(C)cc4)nn23)cc1	3	8.2µM*	7%[46.1 µM]	-7%	-5%	0%
CCc1ccc(C(C)NC(=S)NC2CCCCC2)cc1 (stereo unspecified)	x	x	x	x	x	-11%
COc1ccccc1NC(=O)c1cnc(SCC(=O)N2CCCc3ccccc32)n(C)c1=O	14	-2%[46.1 µM]	x	-10%	-13%	-5%
COc1ccc(NC(=O)COc2ccccc2Cc2ccccc2)cn1	-9	u	u	-5%	-6%	-29%
Cc1ccc(Cl)cc1NC(=O)CC(O)(C(F)(F)F)C(F)(F)F	-102*	u	u	u	28µM*	x
Cc1cc(-c2ccnc(-n3ncc(C(=O)NCc4cccnc4)c3C3CC3)n2)c(C)s1	x	x	x	-12%	6%	-12%
O=C(NC(=S)Nc1nc(-c2cccc([N+](=O)[O-])c2)cs1)c1cc(Cl)ccc1Cl	2	u	u	-17%	-13%	u
CCOC(=O)c1sc(NC(=O)CSc2n[nH]c(CC(C)C)n2)nc1C	-62*	u	-2%	-18%	-17%	-6%
COc1cccc(-c2nccc(N(C)Cc3ccco3)n2)c1	x	x	x	x	x	3%
Clc1ccc2c(c1)-c1ccccc1C1=NCCN12	-96*	x	x	u	u	u
COc1cccc(C2(CC(=O)N3CCN(c4ccccc4O)CC3)CC(=O)N(C3CCCC3)C2=O)c1 (stereo unspecified)	x	x	x	-3%	-24%	30%
COc1cc(NC(=O)c2c(Cl)cnn2C)c(OC)cc1Cl	-60*	-5%	-21%[46.1 µM]	i	3%	-4%
O=C1c2ccccc2C(=O)C12OC2c1ccc(Cl)cc1Cl (stereo unspecified)	-9	12%	u	-14%	0%	28µM*
Cc1ccc(S(=O)(=O)Nc2cccc(-c3cn4ccsc4n3)c2)cc1	u	4.5µM*	u	x	u	80%
CN(C)c1ccc(/C=C/c2cc(Cl)nc3ccccc23)cc1	x	x	x	i	-17%	x
CCCc1cc(C(=O)N2CCCC(C(=O)c3cccc4ccccc34)C2)n(C)n1 (stereo unspecified)	0	x	x	x	x	-14%
CCn1nc(C)cc1C(=O)NCC1CCC2(CCN(Cc3ccccc3F)CC2)O1 (stereo unspecified)	x	x	x	-14%	-14%	0%
SMILES	HCMV inh	LASV entry inh	Marburg entry inh	Vaccinia mCherry	Vaccinia Venus	FMDV inh
CCOC(=O)C(c1ccccc1)C(Nc1ccc(F)cc1)c1ccccn1 (stereo unspecified)	-12	x	x	x	x	-21%
O=S(=O)(Nc1ccc2c(c1)CCC2)c1cccs1	-7	9%	-15%	x	x	57%
COc1ccc2c(c1)OC[C@H]1[C@@H]2N2C(=O)[C@@H](C)NC(=O)[C@@]2(C)[C@H]1c1ccccc1	-15	x	x	i	-4%	-4%
CC(=O)Nc1ccc(N(C(=O)c2ccco2)C(C(=O)NC2CCCC2)c2cccs2)cc1 (stereo unspecified)	-35	-31%	7%	-9%	5%	-1%
COC(=O)C1=C(c2ccc(OCc3ccccc3)cc2)C[C@@H]2CC[C@H]1N2C(=O)NCc1cccc(OC)c1	-67*	x	x	u	u	-6%
CCC1=Nc2cc(C(=O)NCCCOC)ccc2Sc2ccc(Br)cc21	-87*	u	u	u	u	-4%
CC(C)c1nnc(NC(=O)CC(=O)Nc2ccccc2C(=O)O)s1	-28	6.3µM*	u	x	-18%	-34%
CCn1c2ccccc2c2cc(NC(=O)c3cc(OC)c(OC)c(OC)c3)ccc21	-88*	u	1.4µM*	u	u	-9%
Cc1ccccc1C(=O)N1CCC(C(=O)N2CCN(Cc3ccc4c(c3)OCO4)CC2)CC1	-102*	11%	-16%	-6%	-5%	u
CCOC(=O)C1(c2ccccc2)CCN(CCC(=O)Nc2cccc(Br)c2)CC1	u	13µM*	2.8µM*	u	u	-33%
CCc1nn(CC(=O)N2CCCCC2)c(=O)c2cc3sc(C)cc3n12	-5	x	u	-9%	0%	-12%
CNC1CCC(c2ccc(Cl)c(Cl)c2)c2ccccc21 (stereo unspecified)	x	x	x	x	x	-15%
CCOP(=O)(c1ccc(N(C)C)cc1)C(O)c1ccccc1 (stereo unspecified)	-83*	9%	u	x	x	-12%
COC(=O)C(C)Oc1ccc2cc(-c3ccccc3)c(=O)oc2c1 (stereo unspecified)	0	12%[46.1 µM]	u	-27%	-19%	15%
Cn1c(SCC(=O)N2CCN(S(=O)(=O)c3ccc(Cl)cc3)CC2)nc2ccccc21	66	u	-18%	x	x	u
CC(=O)OC[C@H]1O[C@@H](n2ncc(=O)[nH]c2=O)[C@H](OC(C)=O)[C@@H]1OC(C)=O	x	0.73µM*	u	-27%	1%	-16%
Cc1ccc(C)c(S(=O)(=O)N2CCN(C(=O)Cc3ccsc3)CC2)c1	14	-29%	22%	-9%	-19%	4.5µM*
COc1ccc(Cn2cc(C(=O)c3ccc(OC)cc3)c(=O)c3cc4c(cc32)OCCO4)cc1	u	u	-17%[46.1 µM]	-9%	-6%	-12%
COc1ccc(-c2nc3cc(F)ccc3cc2CN(C(=O)c2cccc(OC)c2)C2CC2)cc1	x	x	x	-1%	-10%	-11%
Cc1sc2ncnc(N3CCC(C(=O)NNC(=O)COc4ccccc4F)CC3)c2c1C	-10	-6%	-21%	-12%	-29%	25µM*
CN(C)S(=O)(=O)c1cccc(-c2nn(-c3ccccc3)cc2/C=C(\C#N)c2nc3ccccc3[nH]2)c1	21	-8%	u	15%	14%	-8%
COCCNC(=O)C1CCCN(C(=O)c2cc(-c3cccs3)oc2C)CC1 (stereo unspecified)	-67*	x	x	i	3%	-21%

Screening results deposited in PubChem by National Center for Advancing Translational Sciences (NCATS).
